The text below walks through data of PubChem BioAssay (NCI).

Common to all, as to assay: NCI-60 one-dose screen, 48 h (100 = growth as untreated, 0 = no growth, -100 = all killed)
Holding throughout (settings): 10 µM unless noted

Experiment [1] deals with NCI-H23 lung.
Experiment [2] has as its system NCI-H226 lung.
Experiment [3] relates to NCI-H322M lung.
For experiment [4], the system named is HOP-62 NSCLC.
Experiment [5] deals with NCI-H460 lung.
The test system of experiment [6] is HOP-92 NSCLC.
Experiment [7] has as its system NCI-H522 lung.
For experiment [8], the system named is 786-0 renal.
In experiment [9] the test system is COLO 205 colon.
The subject of experiment [10] is DU-145 prostate.
For experiment [11], the system named is K-562 leukemia.
The subject of experiment [12] is MALME-3M melanoma.
Experiment [13] has as its system MDA-MB-231 breast.
In experiment [14] the test system is RXF 393 renal.
The subject of experiment [15] is SF-268 CNS.
For experiment [16], the system named is SF-295 CNS.
Experiment [17] relates to SF-539 CNS.
For experiment [18], the system named is UACC-257 melanoma.
Experiment [19] deals with M14 melanoma.

Structures are written as SMILES. This is part of a sample that, as a whole, favours compounds with a hit. Of some 83,000 tested, about 20% had one in any assay.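 Percent growth is the endpoint: 0 to 100 indicates growth inhibition (40 means 60% inhibition), 0 means no net growth, and negative values indicate cell death.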 Unmarked numbers belong to inactive results. The source made the active and inactive calls. Rule for the calls: active = growth percent below 10; inactive = the rest.

Consider `CCCCCCCCCCOC(=O)c1nn(C(C)=O)c2cc(C)c(C)cc12`, for which the growth in experiment [1] is 96.3%; in [2] it was 87.8%; in experiment [3], 107%; in experiment [4], 94.5%; in [5] it was 101%; in [6], 68.5%. Besides, the growth was 75.1% in [7]; 94.6% in experiment [8]; 102% in [9]; 106% in experiment [10]; 95.2% in [11]; 104% in [12]. Also, the growth is 105% in experiment [13]; 104% in experiment [14]; 102% in [15]; 96% in experiment [16]; 97.6% in [17]; 96.3% in experiment [18]. For the same molecule, the growth in [19] was 90.7%.
As to `CC(C)CCC[C@@H](C)[C@H]1CC[C@H]2[C@@H]3CC=C4c5sc(Nc6cc(C(F)(F)F)cc(C(F)(F)F)c6)nc5CC[C@]4(C)[C@H]3CC[C@]12C`, the growth in [1] was 93.4%; in experiment [2], 104%; in experiment [3] it was 99.1%; in [4], 81.9%; in [5], 105%; in experiment [6], 79%. The growth in experiment [7] is 101%; in experiment [8] it was 110%; in [10] it was 104%; in experiment [11], 101%; in [12], 94.8%; in experiment [13], 108%. Besides, the growth in experiment [14] is 107%; in experiment [15], 101%; in experiment [16] it was 104%; in experiment [17] it was 98%; in experiment [18], 99.2%; in experiment [19] it was 98.6%.
On to `O=C(Nc1cccnc1Nc1ccc(Cl)cc1)c1cn(Cc2cccc(Oc3ccccc3)c2)nn1`, for which the growth in experiment [1] was 63%; in experiment [2], 55.9%; in experiment [3] it was 68.7%; in [4], 61.1%; in experiment [5], 35.2%; in experiment [6], 53%. Moreover, the growth was 44.6% in [7]; 52.2% in [8]; 73.6% in experiment [9]; 59.7% in [10]; 23.1% in experiment [11]; 58% in experiment [12]. In addition, the growth in experiment [13] was 53.3%; in experiment [14] it was 44.1%; in experiment [15], 45.2%; in experiment [16] it was 29.2%; in experiment [17] it was 33.6%; in experiment [18], 62%. Moreover, the growth in experiment [19] was 21.8%.
Consider `O=C(Nc1nc(Cl)nc(Nc2ccc(N3CCOCC3=O)cc2)n1)c1ccc(Cl)s1`, for which the growth in experiment [1] is 88.1%; in experiment [2] it was 86.4%; in experiment [3], 97.8%; in experiment [4] it was 97.6%; in [5] it was 99.9%; in experiment [6] it was 80.2%. In addition, the growth in experiment [7] is 81.1%; in experiment [8] it was 108%; in experiment [9] it was 97.3%; in experiment [10] it was 104%; in experiment [11], 64.2%; in experiment [12], 88.3%. Further, the growth in experiment [13] is 88.3%; in experiment [14] it was 91.3%; in [15] it was 95.9%; in experiment [16], 92.7%; in [17] it was 104%; in experiment [18] it was 72.2%. The growth in [19] is 90.4%.
On to `O=Nc1ccc(NC(=O)Nc2ccc([N+](=O)[O-])cc2)cc1`, for which the growth in [1] is 87.5%; in experiment [2] it was 99.6%; in experiment [3] it was 103%; in experiment [4], 110%; in [5], 91.5%; in experiment [6], 56.5%. Besides, the growth in experiment [7] was 78.8%; in experiment [8], 86.5%; in experiment [9], 116%; in experiment [10], 113%; in [11], 58.8%; in [12] it was 102%. Further, the growth in experiment [13] was 87%; in experiment [14], 119%; in experiment [15] it was 104%; in [16] it was 98.1%; in experiment [17], 101%; in experiment [18], 104%. Further, in experiment [19], the growth was 102%.
For the molecule `COc1ccc(/C=C(/C(=O)N2CCNCC2)c2cc(OC)c(OC)c(OC)c2)cc1O`, the growth in experiment [1] was 49.9%; in experiment [2] it was 88.7%; in [3] it was 50%; in experiment [4], 56.4%; in experiment [5] it was 37.6%; in experiment [6], 48.7%. Besides, the growth in experiment [7] was 0.313% (active); in [8], 95.5%; in experiment [9] it was 25.9%; in experiment [10], 27%; in [11], 22%; in [12] it was 46.6%. Moreover, the growth in [13] was 58.2%; in [14], 7.47% (active); in experiment [15] it was 49.5%; in experiment [16], 66.3%; in experiment [17], 6.82% (active); in experiment [18] it was 27%. Further, the growth in experiment [19] is 38%.
With `CCOC(=O)C(CCN(C)C)c1ccccc1` (configuration not stated), the growth in [1] is 94.4%; in experiment [2], 90.3%; in experiment [3] it was 91.9%; in [4] it was 88.8%; in [5], 105%; in experiment [6], 78.8%. For the same molecule, the growth in experiment [7] was 84.5%; in [8], 98.1%; in [9] it was 116%; in experiment [10], 105%; in [11], 107%; in [12], 96%. Moreover, the growth in experiment [13] is 99%; in experiment [14] it was 90.4%; in experiment [15], 90%; in [16], 101%; in experiment [17], 96.2%; in [18], 94.2%. Further, the growth in [19] was 106%.
